Test results reported in PubChem BioAssay (NCATS).
Values joined by “and” are separate entries in the source; they are usually repeats but may differ in a detail not shown here. Identical values can stand only once. Results filed as inconclusive are left out. A call without a number means that no potency is given here. Active and inactive are the calls of the source. The call rests on the fitted dose curve; in most records, active means well fitted curve in the direction sought with a large enough effect; inconclusive means small, poorly fitted or top-dose-only effect, or another doubt; inactive means no such curve, though single readings can be large; an effect the other way counts as inactive or inconclusive.

How the values were obtained:
[1] = qHTS of pediatric cancer cell lines to identify multiple opportunities for drug repurposing: Primary screen for NB1643 cells (AID 1347099); further: nearly all actives have a fitted effect of over 50% in size
Method in brief: (§1)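 ATP-based luminescence (CellTiter-Glo) quantifies viability after a 48-hour exposure. Compounds are dosed across 8 or 11 final concentrations; DMSO and 2.3 µM bortezomib serve as controls.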

[2] = qHTS of pediatric cancer cell lines to identify multiple opportunities for drug repurposing: Primary screen for Rh18 cells (AID 1347102); further: nearly all actives have a fitted effect of over 65% in size
Method in brief: (§2)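 Cells (500-1,000/well) in growth media were settled 5 h at 37 degrees C, then given compounds for 48 h. Viability was read as CellTiter-Glo luminescence. Primary runs used MIPE at 11 points (0.78 nM-46 µM) and NPC at 8 points (0.59 nM-46 µM); follow-ups used 11 points.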

[3] = qHTS of pediatric cancer cell lines to identify multiple opportunities for drug repurposing: Primary screen for OHS-50 cells (AID 1347103); further: nearly all actives have a fitted effect of over 40% in size
Method in brief: (§3)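 Cells (500-1,000/well) rested 5 h, then received compounds for 48 h; metabolically active cells were measured by CellTiter-Glo luminescence. Final concentrations spanned up to 46 µM (MIPE, 11-point) or 0.59 nM-46 µM (NPC, 8-point) in primary screens, 11-point in follow-ups.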

[4] = qHTS of pediatric cancer cell lines to identify multiple opportunities for drug repurposing: Primary screen for RD cells (AID 1347104); further: nearly all actives have a fitted effect of over 55% in size
Method in brief: as §1

[5] = qHTS of pediatric cancer cell lines to identify multiple opportunities for drug repurposing: Primary screen for control Hh wild type fibroblast cells (AID 1347106); further: nearly all actives have a fitted effect of over 55% in size
Method in brief: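 Viability after 48 h compound treatment at 37C, 500-1,000 cells/well, read as ATP luminescence with CellTiter-Glo. Primary screens used 11-point (MIPE, 0.78 nM-46 µM) or 8-point (NPC, 0.59 nM-46 µM) final concentrations; follow-up screens used 11-point dilutions.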

[6] = qHTS of pediatric cancer cell lines to identify multiple opportunities for drug repurposing: Primary screen for Rh30 cells (AID 1347107); further: nearly all actives have a fitted effect of over 75% in size
Method in brief: as §2

[7] = qHTS of pediatric cancer cell lines to identify multiple opportunities for drug repurposing: Primary screen for Rh41 cells (AID 1347108); further: nearly all actives have a fitted effect of over 70% in size
Method in brief: as §1

[8] = qHTS of pediatric cancer cell lines to identify multiple opportunities for drug repurposing: Primary screen for LAN-5 cells (AID 1347100)
Method in brief: as §2

[9] = qHTS of pediatric cancer cell lines to identify multiple opportunities for drug repurposing: Primary screen for BT-12 cells (AID 1347101); further: nearly all actives have a fitted effect of over 25% in size
Method in brief: as §3

[10] = qHTS of pediatric cancer cell lines to identify multiple opportunities for drug repurposing: Primary screen for MG 63 (6-TG R) cells (AID 1347105); further: nearly all actives have a fitted effect of over 50% in size
Method in brief: as §1
Potency means the concentration at half of the fitted maximal effect.

| Compound | Potency [1] | Potency [2] | Potency [3] | Potency [4] | Potency [5] | Potency [6] | Potency [7] | Potency [8] | Potency [9] | Potency [10] |
| --- | --- | --- | --- | --- | --- | --- | --- | --- | --- | --- |
| COc1ccc(-c2ccc3cc(C(=O)O)ccc3c2)cc1C12CC3CC(CC(C3)C1)C2 | inactive | inactive | 0.0153 µM (active) | inactive | inactive | inactive | inactive | – | – | – |
| CN1CCN(c2c(F)cc3c(=O)c(C(=O)O)cn(CCF)c3c2F)CC1 | – | inactive | inactive | inactive | inactive | inactive | inactive | inactive | inactive | inactive |
| CC1=C(C(=O)O)N2C(=O)[C@@H](NC(=O)C(N)c3ccccc3)[C@H]2SC1 (stereo partly drawn) | – | inactive | inactive | inactive | inactive | inactive | inactive | inactive | inactive | inactive |
| COc1cc2ncnc(Nc3cccc(Cl)c3)c2cc1OC | 0.372 µM (active) | – | 24.3 µM (active) | – | inactive | inactive | – | – | – | – |
| N=C(N)c1ccc(OCCCCCOc2ccc(C(=N)N)cc2)cc1 | 20.9 µM (active) | – | – | 18.7 µM (active) | inactive | inactive | – | – | 2.46 µM (active) and 4.85 µM (active) | – |
| COc1c(N2CCNC(C)C2)c(F)cc2c(=O)c(C(=O)O)cn(C3CC3)c12 (stereo not drawn) | – | inactive | inactive | inactive | inactive | inactive | inactive | inactive | inactive | inactive |
| CC(=O)[C@H]1CC[C@H]2[C@@H]3CCC4=CC(=O)CC[C@]4(C)[C@H]3CC[C@]12C | 2.96 µM (active) | – | 19.3 µM (active) | – | inactive | – | – | – | 24.3 µM (active) | 11.8 µM (active) |
| CC1=CC(=O)c2ccccc2C1=O | – | inactive | – | 18.7 µM (active) | inactive | inactive | – | 16.8 µM (active) and 23.5 µM (active) | inactive | inactive |
| COc1cc2nc(N3CCCN(C)CC3)nc(NC3CCN(Cc4ccccc4)CC3)c2cc1OC | – | 9.35 µM (active) | 8.63 µM (active) | 8.33 µM (active) | 16.6 µM (active) | – | 18.7 µM (active) | 8.33 µM (active) | 10.9 µM (active) | – |
| CC[C@H](C)C(=O)O[C@H]1C[C@@H](C)C=C2C=C[C@H](C)[C@H](CC[C@@H]3C[C@@H](O)CC(=O)O3)[C@H]21 | – | – | 6.92 µM (active) and 9.68 µM (active) | – | inactive | – | – | inactive | 1.23 µM (active) and 3.43 µM (active) | 4.22 µM (active) and 4.69 µM (active) |
| CS(=O)(=O)c1ccc([C@@H](O)[C@@H](CO)NC(=O)C(Cl)Cl)cc1 | – | inactive | inactive | inactive | inactive | inactive | inactive | inactive | inactive | – |
| Cc1cc(NS(=O)(=O)c2ccc(N)cc2)no1 | – | inactive | inactive | inactive | inactive | inactive | inactive | inactive | inactive | – |
| COc1nc(N)nc2c1ncn2[C@@H]1O[C@H](CO)[C@@H](O)[C@@H]1O | – | inactive | inactive | – | inactive | inactive | – | inactive | inactive | inactive |
| CCc1cc(C(N)=S)ccn1 | – | inactive | inactive | inactive | inactive | inactive | inactive | inactive | inactive | – |
| CN(C)CCc1c[nH]c2ccc(CS(=O)(=O)N3CCCC3)cc12 | – | inactive | inactive | inactive | inactive | inactive | inactive | inactive | inactive | inactive |
| CNC1CCCN(c2c(F)cc3c(=O)c(C(=O)O)cn(C4CC4)c3c2OC)C1 (stereo not drawn) | – | inactive | inactive | inactive | inactive | inactive | – | inactive | inactive | – |
| CN1CCCC(n2nc(Cc3ccc(Cl)cc3)c3ccccc3c2=O)CC1 (stereo not drawn) | – | 1.48 µM (active) | 27.6 µM (active) and 968 nM (active) | – | – | inactive | inactive | 0.662 µM (active) | 2.73 µM (active) | – |
| CC[C@H](NC(C)C)[C@H](O)c1ccc(O)c2[nH]c(=O)ccc12 | – | inactive | inactive | inactive | inactive | inactive | inactive | inactive | inactive | – |
| COC(=O)Nc1nc2ccc(C(=O)c3ccccc3)cc2[nH]1 | – | inactive | 138 nM (active) and 1.53 µM (active) | 1.66 µM (active) | – | inactive | – | 0.469 µM (active) | 347 nM (active) and 2.43 µM (active) | – |
| C1CCC(C(CC2CCCCN2)C2CCCCC2)CC1 (stereo not drawn) | 21.1 µM (active) | 16.8 µM (active) and 26.4 µM (active) | 13.8 µM (active) and 19.3 µM (active) | 21.1 µM (active) and 29.6 µM (active) | inactive | inactive | – | – | – | 26.6 µM (active) |
| CC1=NN(c2ccccc2)C(=O)C1 | – | inactive | inactive | inactive | inactive | inactive | inactive | inactive | inactive | inactive |
| O=C(O)C1CCCN(CCC=C(c2ccccc2)c2ccccc2)C1 (stereo not drawn) | – | inactive | inactive | – | inactive | inactive | – | inactive | inactive | inactive |
| O=S(=O)(c1cccc2cnccc12)N1CCCNCC1 | – | inactive | inactive | inactive | inactive | inactive | inactive | inactive | inactive | – |

| Compound | Potency [1] | Potency [2] | Potency [3] | Potency [4] | Potency [5] | Potency [6] | Potency [7] | Potency [8] | Potency [9] | Potency [10] |
| --- | --- | --- | --- | --- | --- | --- | --- | --- | --- | --- |
| OC(Cn1cncn1)(Cn1cncn1)c1ccc(F)cc1F | – | inactive | inactive | inactive | inactive | inactive | inactive | inactive | inactive | inactive |
| Nc1ccc(S(=O)(=O)Nc2ccccn2)cc1 | – | inactive | inactive | inactive | inactive | inactive | inactive | inactive | inactive | inactive |
| CN(C)CCc1c[nH]c2ccc(C[C@H]3COC(=O)N3)cc12 | – | inactive | inactive | inactive | inactive | inactive | inactive | inactive | inactive | inactive |
| NNC(=O)c1ccncc1 | – | inactive | inactive | inactive | inactive | inactive | inactive | inactive | inactive | – |
| NC1(c2ccc(-c3nc4ccn5c(=O)[nH]nc5c4cc3-c3ccccc3)cc2)CCC1 | – | 16.8 µM (active) | 344 nM (active) and 692 nM (active) | 16.6 µM (active) and 13.3 µM (active) | inactive | 18.7 µM (active) | 11.8 µM (active) | 3.72 µM (active) | 21.7 µM (active) and 24.6 µM (active) | 7.43 µM (active) and 13.3 µM (active) |
| CC(C)(C#N)c1cc(Cn2cncn2)cc(C(C)(C)C#N)c1 | – | inactive | inactive | – | inactive | inactive | inactive | inactive | inactive | inactive |
| N[C@@H](Cc1ccc(O)c(O)c1)C(=O)O | – | inactive | inactive | inactive | inactive | inactive | inactive | inactive | inactive | inactive |
| Cn1nnc2c(C(N)=O)ncn2c1=O | – | inactive | inactive | – | inactive | inactive | inactive | inactive | inactive | inactive |
| C[C@@H](NCCCc1cccc(C(F)(F)F)c1)c1cccc2ccccc12 | – | inactive | – | – | inactive | inactive | inactive | inactive | inactive | – |
| CCn1cc(C(=O)O)c(=O)c2cc(F)c(N3CCNCC3)cc21 | – | inactive | inactive | – | inactive | inactive | inactive | inactive | inactive | inactive |
| CC1CC2C3CCC4=CC(=O)C=C[C@]4(C)[C@@]3(F)[C@@H](O)C[C@]2(C)[C@@]1(O)C(=O)CO (stereo partly drawn) | – | inactive | inactive | – | inactive | – | – | inactive | – | – |
| CNS(=O)(=O)CCc1ccc2[nH]cc(C3CCN(C)CC3)c2c1 | – | inactive | – | – | – | inactive | inactive | – | – | – |
| CCCCOc1ccc(CC(=O)NO)cc1 | – | – | – | 15 µM (active) and 26.4 µM (active) | inactive | inactive | – | 23.5 µM (active) | inactive | inactive |
| CC(C)(C)NC(=O)[C@H]1CC[C@H]2[C@@H]3CC[C@H]4NC(=O)C=C[C@]4(C)[C@H]3CC[C@]12C | – | inactive | 12.2 µM (active) | – | – | inactive | inactive | – | – | – |
| CCCN[C@H]1CCc2nc(N)sc2C1 | – | inactive | inactive | inactive | inactive | inactive | inactive | inactive | – | inactive |
| C[C@@H](CN1CC(=O)NC(=O)C1)N1CC(=O)NC(=O)C1 | – | inactive | inactive | – | inactive | inactive | inactive | 4.18 µM (active) | – | inactive |
| Cc1cccc(N(C)C(=S)Oc2ccc3ccccc3c2)c1 | – | inactive | 24.6 µM (active) | inactive | inactive | inactive | inactive | inactive | – | – |
| COC(=O)Nc1nc2ccc(S(=O)c3ccccc3)cc2[nH]1 (stereo not drawn) | – | – | 1.1 µM (active) and 24.3 µM (active) | – | inactive | inactive | – | 944 nM (active) and 11.8 µM (active) | 2.46 µM (active) | – |
| Cn1c(=O)c2c(ncn2CC(O)CO)n(C)c1=O (stereo not drawn) | – | inactive | inactive | inactive | inactive | inactive | inactive | inactive | – | inactive |
| CC(C)Cn1cnc2c(N)nc3ccccc3c21 | – | inactive | – | – | inactive | inactive | – | – | – | inactive |
| O=c1cc(O)c(Cl)c[nH]1 | – | inactive | inactive | – | inactive | inactive | – | inactive | – | inactive |
| CCOC(=O)[C@H](CCc1ccccc1)N[C@H]1CS[C@H](c2cccs2)CN(CC(=O)O)C1=O | – | – | – | – | inactive | inactive | – | – | – | – |
| CCN(CC)CC#CCOC(=O)C(O)(c1ccccc1)C1CCCCC1 (stereo not drawn) | – | inactive | – | inactive | inactive | inactive | inactive | – | – | inactive |
